# Reference: article PMC7862700, “An all-to-all approach to the identification of sequence-specific readers for epigenetic DNA modifications on cytosine”
# Legend:
# Assay in all cases: DAPPL (digital affinity profiling via proximity ligation, sequencing); 10 mM Tris-HCl pH 7.5, 50 mM NaCl, 1 mM DTT, 4% glycerol, room temperature, 30 min; GST-TFs on glutathione beads, 16-mer random dsDNA library, 0.1% formaldehyde crosslink after washing; high values mean tight binding
# Conditions in all cases: protein: recombinant; tags: N-terminal GST; dsDNA, one strand shown
# ELK1 = molecular target: T1, ELK1 (Homo sapiens, UniProt P19419 1-428)
# T1 sequence: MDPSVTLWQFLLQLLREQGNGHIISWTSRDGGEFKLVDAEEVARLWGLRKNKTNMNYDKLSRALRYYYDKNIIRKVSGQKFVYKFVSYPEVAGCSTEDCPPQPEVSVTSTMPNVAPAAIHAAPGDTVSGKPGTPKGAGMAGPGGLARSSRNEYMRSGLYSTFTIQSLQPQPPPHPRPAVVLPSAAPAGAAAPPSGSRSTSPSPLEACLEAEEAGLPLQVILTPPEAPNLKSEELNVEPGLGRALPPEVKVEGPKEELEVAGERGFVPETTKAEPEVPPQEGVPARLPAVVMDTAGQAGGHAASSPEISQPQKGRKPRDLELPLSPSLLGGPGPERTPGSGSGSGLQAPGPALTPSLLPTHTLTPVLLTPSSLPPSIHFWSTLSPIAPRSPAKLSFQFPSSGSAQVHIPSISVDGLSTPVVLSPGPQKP
# Method in brief: (§1)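 Pools were built from human transcription factors expressed in yeast as GST fusions, captured on glutathione beads and DNA-barcoded, along with a tag-only sample. Incubation with 200 nmole of a 16-mer random double-stranded DNA library lasted 30 min at room temperature in Tris/NaCl/DTT/glycerol buffer, and was followed by washing, 0.1% formaldehyde crosslinking, proximity ligation, PCR amplification and Illumina NextSeq500 sequencing. Binding signal is the quotient of each hexamer's read frequency for a factor and its frequency for the tag-only sample.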
# GABPA = molecular target: T2, GABPA (Homo sapiens, UniProt Q06546 1-454)
# T2 sequence: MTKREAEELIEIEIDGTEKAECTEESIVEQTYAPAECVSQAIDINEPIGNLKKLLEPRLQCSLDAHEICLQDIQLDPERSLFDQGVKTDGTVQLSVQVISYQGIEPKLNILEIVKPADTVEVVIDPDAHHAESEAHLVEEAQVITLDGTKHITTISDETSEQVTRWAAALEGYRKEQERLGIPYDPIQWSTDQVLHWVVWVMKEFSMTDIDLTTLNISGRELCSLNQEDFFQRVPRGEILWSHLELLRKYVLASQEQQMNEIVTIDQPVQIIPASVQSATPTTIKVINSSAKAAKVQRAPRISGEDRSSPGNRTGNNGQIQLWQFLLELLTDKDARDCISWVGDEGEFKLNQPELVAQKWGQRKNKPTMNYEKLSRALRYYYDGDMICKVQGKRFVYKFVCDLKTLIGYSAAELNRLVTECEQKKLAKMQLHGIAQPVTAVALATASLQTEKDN
# Method in brief: as §1
# ERG = molecular target: T3, ERG (Homo sapiens, UniProt P11308 1-479)
# T3 sequence: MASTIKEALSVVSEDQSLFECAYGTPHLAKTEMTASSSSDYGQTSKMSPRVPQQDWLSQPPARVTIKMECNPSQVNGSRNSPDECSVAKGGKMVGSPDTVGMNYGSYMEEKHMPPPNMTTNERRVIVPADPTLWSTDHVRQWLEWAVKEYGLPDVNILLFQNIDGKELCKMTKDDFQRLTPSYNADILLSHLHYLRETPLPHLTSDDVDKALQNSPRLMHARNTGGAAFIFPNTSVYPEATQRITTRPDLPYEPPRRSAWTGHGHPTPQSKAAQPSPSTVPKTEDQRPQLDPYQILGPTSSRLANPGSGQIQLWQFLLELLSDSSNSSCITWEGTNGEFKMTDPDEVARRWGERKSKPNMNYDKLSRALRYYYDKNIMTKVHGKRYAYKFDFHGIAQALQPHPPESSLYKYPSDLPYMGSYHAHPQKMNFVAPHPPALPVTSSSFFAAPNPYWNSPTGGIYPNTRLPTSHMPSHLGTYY
# Method in brief: as §1
# ELF1 = ELF1 (Homo sapiens, UniProt P32519 1-619)
# Method in brief: as §1
# EHF = molecular target: T4, EHF (Homo sapiens, UniProt Q9NZC4 1-300)
# T4 sequence: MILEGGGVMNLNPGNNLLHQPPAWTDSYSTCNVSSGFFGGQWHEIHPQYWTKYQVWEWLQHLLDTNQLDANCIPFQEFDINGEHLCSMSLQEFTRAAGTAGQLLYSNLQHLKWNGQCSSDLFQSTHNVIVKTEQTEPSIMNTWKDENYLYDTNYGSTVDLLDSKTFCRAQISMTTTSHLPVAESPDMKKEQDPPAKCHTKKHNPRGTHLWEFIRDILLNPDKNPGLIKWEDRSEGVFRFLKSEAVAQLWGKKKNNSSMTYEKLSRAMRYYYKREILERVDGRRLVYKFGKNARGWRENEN
# Method in brief: as §1
# SPI1 = SPI1 (Homo sapiens, UniProt P17947 1-270)
# Method in brief: as §1
# SPIB = SPIB (Homo sapiens, UniProt Q01892 1-262)
# Method in brief: as §1
# FEV = molecular target: T5, FEV (Homo sapiens, UniProt Q99581 1-238)
# T5 sequence: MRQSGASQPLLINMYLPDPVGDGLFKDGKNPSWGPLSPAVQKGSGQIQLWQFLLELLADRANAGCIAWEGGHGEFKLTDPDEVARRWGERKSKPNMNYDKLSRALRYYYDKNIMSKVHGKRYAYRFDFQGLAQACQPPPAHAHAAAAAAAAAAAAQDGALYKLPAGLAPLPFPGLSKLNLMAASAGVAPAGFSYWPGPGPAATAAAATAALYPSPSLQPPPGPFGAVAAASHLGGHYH
# Method in brief: as §1
# ETV5 = ETV5 (Homo sapiens, UniProt P41161 1-510)
# Method in brief: as §1
# ELF4 = ELF4 (Homo sapiens, UniProt Q99607 1-663)
# Method in brief: as §1
# ELK4 = molecular target: T6, ELK4 (Homo sapiens, UniProt P28324-2 1-405)
# T6 sequence: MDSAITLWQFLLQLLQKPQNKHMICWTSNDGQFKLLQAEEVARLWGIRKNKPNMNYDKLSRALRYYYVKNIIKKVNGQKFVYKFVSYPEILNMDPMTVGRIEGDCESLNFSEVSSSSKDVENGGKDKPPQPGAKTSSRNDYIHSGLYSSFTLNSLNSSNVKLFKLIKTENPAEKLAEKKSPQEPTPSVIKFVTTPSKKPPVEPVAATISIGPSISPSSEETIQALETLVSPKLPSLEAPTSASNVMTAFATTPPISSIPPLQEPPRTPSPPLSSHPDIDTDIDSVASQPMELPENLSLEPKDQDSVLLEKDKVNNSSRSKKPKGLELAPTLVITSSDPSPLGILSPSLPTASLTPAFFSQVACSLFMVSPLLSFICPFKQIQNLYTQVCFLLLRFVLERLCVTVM
# Method in brief: as §1
# ELF3 = molecular target: T7, ELF3 (Homo sapiens, UniProt P78545 1-371)
# T7 sequence: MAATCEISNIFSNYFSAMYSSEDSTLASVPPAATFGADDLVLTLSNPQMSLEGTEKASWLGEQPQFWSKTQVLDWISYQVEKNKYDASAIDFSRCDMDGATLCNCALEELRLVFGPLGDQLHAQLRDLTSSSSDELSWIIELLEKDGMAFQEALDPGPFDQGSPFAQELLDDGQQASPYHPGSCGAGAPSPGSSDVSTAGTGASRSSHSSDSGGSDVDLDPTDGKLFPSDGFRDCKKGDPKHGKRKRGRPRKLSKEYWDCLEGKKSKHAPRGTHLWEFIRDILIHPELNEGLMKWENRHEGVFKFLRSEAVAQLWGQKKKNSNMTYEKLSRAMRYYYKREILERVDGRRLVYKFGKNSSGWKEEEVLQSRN
# Method in brief: as §1
# ETV1 = ETV1 (Homo sapiens, UniProt P50549 1-477)
# Method in brief: as §1
# ERF = molecular target: T8, ERF (Homo sapiens, UniProt P50548 1-548)
# T8 sequence: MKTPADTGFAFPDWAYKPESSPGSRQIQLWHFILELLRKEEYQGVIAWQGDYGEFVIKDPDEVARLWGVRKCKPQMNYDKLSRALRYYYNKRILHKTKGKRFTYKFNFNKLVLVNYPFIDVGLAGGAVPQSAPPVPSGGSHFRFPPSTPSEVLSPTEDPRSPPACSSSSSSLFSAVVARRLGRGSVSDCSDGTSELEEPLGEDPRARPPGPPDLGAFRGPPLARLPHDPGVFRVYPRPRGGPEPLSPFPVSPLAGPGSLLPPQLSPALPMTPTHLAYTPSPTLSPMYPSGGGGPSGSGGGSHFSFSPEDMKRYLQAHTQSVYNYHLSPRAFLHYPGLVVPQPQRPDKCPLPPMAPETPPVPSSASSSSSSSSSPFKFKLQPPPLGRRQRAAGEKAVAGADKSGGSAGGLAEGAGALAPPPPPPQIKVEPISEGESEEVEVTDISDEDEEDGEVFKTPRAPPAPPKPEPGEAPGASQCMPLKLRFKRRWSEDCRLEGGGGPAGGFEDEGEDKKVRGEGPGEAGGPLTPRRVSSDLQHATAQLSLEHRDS
# Method in brief: as §1
# ETV3L = molecular target: T9, ETV3L (Homo sapiens, UniProt Q6ZN32 1-361)
# T9 sequence: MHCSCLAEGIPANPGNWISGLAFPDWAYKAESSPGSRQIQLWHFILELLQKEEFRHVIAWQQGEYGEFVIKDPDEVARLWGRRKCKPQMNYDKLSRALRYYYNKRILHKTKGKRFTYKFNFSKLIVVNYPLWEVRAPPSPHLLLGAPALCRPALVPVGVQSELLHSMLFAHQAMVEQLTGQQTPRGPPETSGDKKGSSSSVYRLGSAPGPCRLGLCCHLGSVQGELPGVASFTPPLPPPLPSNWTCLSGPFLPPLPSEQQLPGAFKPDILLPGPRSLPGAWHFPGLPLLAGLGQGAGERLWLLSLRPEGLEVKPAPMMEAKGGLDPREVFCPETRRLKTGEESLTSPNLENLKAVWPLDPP
# Method in brief: as §1
# ETS2 = molecular target: T10, ETS2 (Homo sapiens, UniProt P15036 1-469)
# T10 sequence: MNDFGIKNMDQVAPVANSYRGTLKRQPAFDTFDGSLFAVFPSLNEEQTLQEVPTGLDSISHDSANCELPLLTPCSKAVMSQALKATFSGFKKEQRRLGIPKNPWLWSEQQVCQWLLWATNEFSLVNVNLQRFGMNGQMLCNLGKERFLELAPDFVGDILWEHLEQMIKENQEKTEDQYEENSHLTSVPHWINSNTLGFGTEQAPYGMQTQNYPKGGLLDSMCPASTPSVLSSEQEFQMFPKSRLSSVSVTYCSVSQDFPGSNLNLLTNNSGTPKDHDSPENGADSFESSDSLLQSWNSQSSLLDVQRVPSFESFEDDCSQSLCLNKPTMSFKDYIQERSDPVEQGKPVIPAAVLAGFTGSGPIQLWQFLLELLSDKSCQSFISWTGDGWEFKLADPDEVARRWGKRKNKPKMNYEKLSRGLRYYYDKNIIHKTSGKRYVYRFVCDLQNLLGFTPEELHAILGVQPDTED
# Method in brief: as §1
# SPDEF = molecular target: T11, SPDEF (Homo sapiens, UniProt O95238 1-335)
# T11 sequence: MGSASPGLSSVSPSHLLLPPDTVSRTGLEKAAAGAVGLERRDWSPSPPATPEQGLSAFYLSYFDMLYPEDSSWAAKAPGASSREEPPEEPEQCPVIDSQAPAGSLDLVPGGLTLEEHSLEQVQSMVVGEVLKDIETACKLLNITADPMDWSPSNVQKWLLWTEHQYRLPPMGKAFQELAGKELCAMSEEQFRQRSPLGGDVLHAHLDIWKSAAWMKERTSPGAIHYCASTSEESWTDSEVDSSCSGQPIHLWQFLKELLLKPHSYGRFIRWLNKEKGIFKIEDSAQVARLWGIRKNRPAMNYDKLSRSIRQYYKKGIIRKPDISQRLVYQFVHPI
# Method in brief: as §1
# ETV7 = molecular target: T12, ETV7 (Homo sapiens, UniProt Q9Y603 1-341)
# T12 sequence: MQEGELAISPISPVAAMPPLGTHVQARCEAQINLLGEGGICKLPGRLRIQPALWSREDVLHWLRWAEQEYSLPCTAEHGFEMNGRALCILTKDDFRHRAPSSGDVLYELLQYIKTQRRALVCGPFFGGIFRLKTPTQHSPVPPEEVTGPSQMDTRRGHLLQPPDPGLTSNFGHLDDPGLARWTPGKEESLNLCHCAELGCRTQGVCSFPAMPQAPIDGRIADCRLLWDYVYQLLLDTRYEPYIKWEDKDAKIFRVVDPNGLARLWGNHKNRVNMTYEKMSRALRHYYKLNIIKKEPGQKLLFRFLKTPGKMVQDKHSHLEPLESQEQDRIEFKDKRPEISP
# Method in brief: as §1
# ETV3 = molecular target: T13, ETV3 (Homo sapiens, UniProt P41162-2 1-143)
# T13 sequence: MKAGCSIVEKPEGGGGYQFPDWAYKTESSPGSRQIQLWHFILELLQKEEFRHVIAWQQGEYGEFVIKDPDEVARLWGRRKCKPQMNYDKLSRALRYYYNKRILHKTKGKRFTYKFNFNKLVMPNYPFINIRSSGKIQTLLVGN
# Method in brief: as §1
# ETV6 = ETV6 (Homo sapiens, UniProt P41212 1-452)
# Method in brief: as §1
# Sequence of SPIB (Q01892 whole entry): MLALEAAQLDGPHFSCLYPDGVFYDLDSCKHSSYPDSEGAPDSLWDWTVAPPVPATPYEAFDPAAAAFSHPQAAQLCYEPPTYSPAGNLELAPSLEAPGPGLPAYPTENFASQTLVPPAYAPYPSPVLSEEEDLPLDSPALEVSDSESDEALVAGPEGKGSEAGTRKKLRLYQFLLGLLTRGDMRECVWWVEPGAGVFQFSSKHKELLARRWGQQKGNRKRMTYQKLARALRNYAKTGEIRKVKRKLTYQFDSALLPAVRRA
# Sequence of ETV6 (P41212 whole entry): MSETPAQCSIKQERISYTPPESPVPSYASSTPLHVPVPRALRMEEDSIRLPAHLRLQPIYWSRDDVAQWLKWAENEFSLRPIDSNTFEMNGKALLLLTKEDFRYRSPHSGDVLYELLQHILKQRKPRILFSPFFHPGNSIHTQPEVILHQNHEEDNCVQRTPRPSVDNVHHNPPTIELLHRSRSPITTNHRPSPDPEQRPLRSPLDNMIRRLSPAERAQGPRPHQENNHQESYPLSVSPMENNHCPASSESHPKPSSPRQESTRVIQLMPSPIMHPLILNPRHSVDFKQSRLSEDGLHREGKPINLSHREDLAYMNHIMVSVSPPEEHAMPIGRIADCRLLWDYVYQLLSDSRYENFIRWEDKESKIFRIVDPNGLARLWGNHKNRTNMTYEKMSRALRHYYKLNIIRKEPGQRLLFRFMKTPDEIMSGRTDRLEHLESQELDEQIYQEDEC
# Sequence of ELF4 (Q99607 whole entry): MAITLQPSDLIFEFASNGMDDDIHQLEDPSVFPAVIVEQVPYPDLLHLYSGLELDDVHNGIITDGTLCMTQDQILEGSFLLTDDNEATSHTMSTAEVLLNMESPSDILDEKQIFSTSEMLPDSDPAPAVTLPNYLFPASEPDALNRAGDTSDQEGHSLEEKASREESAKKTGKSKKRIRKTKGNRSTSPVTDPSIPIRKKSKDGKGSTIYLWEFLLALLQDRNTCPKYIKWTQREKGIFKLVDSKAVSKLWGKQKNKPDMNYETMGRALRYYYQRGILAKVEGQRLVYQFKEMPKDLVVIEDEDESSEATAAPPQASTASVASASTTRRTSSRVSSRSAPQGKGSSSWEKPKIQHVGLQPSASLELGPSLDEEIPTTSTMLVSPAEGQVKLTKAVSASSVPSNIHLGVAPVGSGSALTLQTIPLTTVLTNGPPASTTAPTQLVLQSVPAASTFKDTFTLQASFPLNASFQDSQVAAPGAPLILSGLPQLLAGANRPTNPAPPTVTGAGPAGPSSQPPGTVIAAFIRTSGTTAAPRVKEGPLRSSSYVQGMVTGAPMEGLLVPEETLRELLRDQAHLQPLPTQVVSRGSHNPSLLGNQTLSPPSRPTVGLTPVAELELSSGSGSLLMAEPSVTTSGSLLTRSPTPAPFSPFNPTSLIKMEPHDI
# Sequence of ETV5 (P41161 whole entry): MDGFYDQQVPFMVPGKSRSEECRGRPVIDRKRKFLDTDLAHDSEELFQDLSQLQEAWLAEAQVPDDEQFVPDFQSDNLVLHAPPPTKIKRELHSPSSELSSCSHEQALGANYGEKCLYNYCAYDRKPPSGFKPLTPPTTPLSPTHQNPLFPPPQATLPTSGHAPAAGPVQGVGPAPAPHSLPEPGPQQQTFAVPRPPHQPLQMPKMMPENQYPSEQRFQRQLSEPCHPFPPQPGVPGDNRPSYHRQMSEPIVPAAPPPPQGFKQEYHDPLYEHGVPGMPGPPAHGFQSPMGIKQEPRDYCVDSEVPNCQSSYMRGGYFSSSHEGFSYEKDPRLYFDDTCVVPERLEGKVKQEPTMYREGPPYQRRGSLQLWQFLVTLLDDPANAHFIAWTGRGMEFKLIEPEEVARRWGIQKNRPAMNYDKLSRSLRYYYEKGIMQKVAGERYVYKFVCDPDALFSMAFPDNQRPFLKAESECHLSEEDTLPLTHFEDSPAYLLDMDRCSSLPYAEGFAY
# Sequence of ETV1 (P50549 whole entry): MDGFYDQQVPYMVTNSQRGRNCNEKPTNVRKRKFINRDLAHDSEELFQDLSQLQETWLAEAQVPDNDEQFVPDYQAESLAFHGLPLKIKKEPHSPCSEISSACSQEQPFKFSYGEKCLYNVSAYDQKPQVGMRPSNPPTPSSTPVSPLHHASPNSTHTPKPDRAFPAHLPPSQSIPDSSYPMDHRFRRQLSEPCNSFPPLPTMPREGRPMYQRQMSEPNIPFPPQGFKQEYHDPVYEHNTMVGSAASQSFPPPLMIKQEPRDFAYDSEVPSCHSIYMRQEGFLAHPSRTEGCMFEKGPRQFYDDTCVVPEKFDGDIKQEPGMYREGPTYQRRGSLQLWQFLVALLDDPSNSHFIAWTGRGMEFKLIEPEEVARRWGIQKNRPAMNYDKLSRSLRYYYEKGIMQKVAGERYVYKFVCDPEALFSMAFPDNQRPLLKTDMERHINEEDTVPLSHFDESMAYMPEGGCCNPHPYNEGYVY
# Sequence of ELF1 (P32519 whole entry): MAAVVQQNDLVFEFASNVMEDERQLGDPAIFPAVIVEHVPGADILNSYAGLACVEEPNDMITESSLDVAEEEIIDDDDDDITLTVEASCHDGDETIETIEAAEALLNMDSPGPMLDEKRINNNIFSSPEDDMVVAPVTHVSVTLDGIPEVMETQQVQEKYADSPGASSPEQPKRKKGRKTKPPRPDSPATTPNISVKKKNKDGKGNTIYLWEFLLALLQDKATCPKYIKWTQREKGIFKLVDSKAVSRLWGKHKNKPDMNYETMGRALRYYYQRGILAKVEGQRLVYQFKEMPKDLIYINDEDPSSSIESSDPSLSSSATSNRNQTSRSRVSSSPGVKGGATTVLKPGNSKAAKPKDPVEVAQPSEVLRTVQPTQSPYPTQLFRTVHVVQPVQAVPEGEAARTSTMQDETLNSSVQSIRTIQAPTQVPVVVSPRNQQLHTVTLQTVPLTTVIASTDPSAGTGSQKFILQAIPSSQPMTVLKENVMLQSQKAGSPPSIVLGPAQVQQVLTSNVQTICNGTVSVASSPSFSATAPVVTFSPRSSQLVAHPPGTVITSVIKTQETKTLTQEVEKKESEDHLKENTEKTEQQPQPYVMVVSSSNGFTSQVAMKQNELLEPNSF
sequence,measurement,setting,value
AAGATC,binding signal,ELK1,"1.07 fold enrichment (6-mer frequency, TF over GST control)"
same,binding signal,GABPA,"1.08 fold enrichment (6-mer frequency, TF over GST control)"
same,binding signal,ERG,"1.07 fold enrichment (6-mer frequency, TF over GST control)"
same,binding signal,ELF1,"1.05 fold enrichment (6-mer frequency, TF over GST control)"
same,binding signal,EHF,"1.04 fold enrichment (6-mer frequency, TF over GST control)"
same,binding signal,SPI1,"1.04 fold enrichment (6-mer frequency, TF over GST control)"
same,binding signal,SPIB,"1.13 fold enrichment (6-mer frequency, TF over GST control)"
same,binding signal,FEV,"1.03 fold enrichment (6-mer frequency, TF over GST control)"
same,binding signal,ETV5,"1.03 fold enrichment (6-mer frequency, TF over GST control)"
same,binding signal,ELF4,"1.03 fold enrichment (6-mer frequency, TF over GST control)"
same,binding signal,ELK4,"1.01 fold enrichment (6-mer frequency, TF over GST control)"
same,binding signal,ELF3,"1.15 fold enrichment (6-mer frequency, TF over GST control)"
same,binding signal,ETV1,"1.08 fold enrichment (6-mer frequency, TF over GST control)"
same,binding signal,ERF,"1.12 fold enrichment (6-mer frequency, TF over GST control)"
same,binding signal,ETV3L,"1.03 fold enrichment (6-mer frequency, TF over GST control)"
same,binding signal,ETS2,"1.05 fold enrichment (6-mer frequency, TF over GST control)"
same,binding signal,SPDEF,"1.27 fold enrichment (6-mer frequency, TF over GST control)"
same,binding signal,ETV7,"1.08 fold enrichment (6-mer frequency, TF over GST control)"
same,binding signal,ETV3,"1.12 fold enrichment (6-mer frequency, TF over GST control)"
same,binding signal,ETV6,"1.01 fold enrichment (6-mer frequency, TF over GST control)"
